Laboratory results published in PubChem BioAssay (NCATS).
Results filed as inconclusive are left out. Calls of active or inactive are those of the source. Calls follow the shape of the dose curve; as a rule, active = well fitted curve in the direction sought with a large enough effect; inconclusive = small, poorly fitted or top-dose-only effect, or another doubt; inactive = no such curve, though single readings can be large; an effect the other way counts as inactive or inconclusive.

How the values were obtained:
[1] = target: Pyruvate kinase PKM (Homo sapiens) (UniProt P14618); assay: qHTS Assay for Inhibitors of Human Muscle Pyruvate Kinase (AID 958); details: purified human PKM enzyme activity
Sequence of Pyruvate kinase PKM (Homo sapiens) (P14618 whole entry, looked up): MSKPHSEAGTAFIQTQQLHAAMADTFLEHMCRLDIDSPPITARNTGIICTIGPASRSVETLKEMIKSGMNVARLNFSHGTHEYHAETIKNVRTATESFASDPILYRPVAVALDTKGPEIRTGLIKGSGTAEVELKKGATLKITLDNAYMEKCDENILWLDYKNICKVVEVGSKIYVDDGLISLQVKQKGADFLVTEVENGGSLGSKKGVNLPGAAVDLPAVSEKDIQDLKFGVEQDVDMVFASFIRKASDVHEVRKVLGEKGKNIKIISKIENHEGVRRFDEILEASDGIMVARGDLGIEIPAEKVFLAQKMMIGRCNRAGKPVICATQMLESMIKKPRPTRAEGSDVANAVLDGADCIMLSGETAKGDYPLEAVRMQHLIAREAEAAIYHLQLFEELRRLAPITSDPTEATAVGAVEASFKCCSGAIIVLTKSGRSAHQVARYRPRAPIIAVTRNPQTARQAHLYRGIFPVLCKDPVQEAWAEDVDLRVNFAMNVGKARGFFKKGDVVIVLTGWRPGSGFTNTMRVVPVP
How it was run: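 Human PKM2 activity is measured as ATP generation, detected by luciferase-coupled luminescence. The enzyme (0.1 nM) acts on 0.5 mM PEP and 0.1 mM ADP for 1 h at ambient temperature; data are normalized to uninhibited and full-inhibition wells.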

[2] = MultiTox-Fluor Cytotoxicity Assay - LYMP1-002 - Dead Cells (AID 960); details: LYMP1-002 lymphoblastoid cells, dead-cell protease fluorescence; series mostly up to 46.1 µM; also: potency is read from the fitted curve at half-maximal effect; nearly all actives have a fitted effect of over 60% in size
How it was run: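 Human lymphoblastoid LYMP1-002 cells, 2500/well, treated 16 h at 37 C; dead-cell protease cleavage of bis-AAF-R110 read by fluorescence (485/520); normalized to DMSO and 15 uM tetraoctylammonium bromide; AC50 from Hill fit.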

[3] = Cell Viability - LYMP1-003 - Assay at 40 hr (AID 964); details: LYMP1-003 lymphoblastoid viability; series mostly up to 92.2 µM; also: potency is read from the fitted curve at half-maximal effect; nearly all actives have a fitted effect of over 60% in size
How it was run: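 LYMP1-003 human lymphoblastoid cells, 2500/well, preincubated 5 h at 37 C, then treated with compound for 40 h at 37 C. Intracellular ATP read by CellTiter-Glo luminescence after 30 min at room temperature; AC50 from Hill-equation fits.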

**Q.** For `O=C(Nc1ccc([N+](=O)[O-])cc1Cl)c1cc(Cl)ccc1O`, which Potency [1] is on record?
**A.** Its Potency is 3160 nM (active).

**Q.** For `Cn1ccc2cc3c(cc21)CCN3C(=O)Nc1cccnc1`, which Potency [1] is on record?
**A.** The Potency was 6310 nM (active).

**Q.** With `COc1cc2c(c(OC)c1OC)-c1ccc(OC)c(=O)cc1[C@@H](NC(C)=O)CC2` as the molecule, how does the Potency [2] read?
**A.** The Potency was 50.1 nM (active).

**Q.** And the Potency [3]?
**A.** The Potency was 20 nM (active).
